Assay outcomes as filed in PubChem.
An excerpt weighted towards active compounds, which were near 1.8% of everything screened.
GSTO1 inh – inhibitors of recombinant GSTO1, primary screen, counter-screen for RBBP9 inhibitor project, biochemical, fluorescence polarization; Glutathione S-transferase omega-1 (Homo sapiens), P78417; activity-based probe fluorescence polarization; inhibition, % at 5.96 µM; 300,000 tested, 1.1% active; AID 1974, 2009;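 active = inhibition above the campaign mean inhibition plus 3 SD, cut at about 35% in these data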;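 also: 0% = GSTO1-1 with DMSO and 100% = wells lacking GSTO1-1 enzyme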
PAD4 inh – human PAD4 inhibitors, primary screen, biochemical, fluorescence polarization, 1536-well format | Protein-arginine deiminase type-4 (Homo sapiens), Q9UM07 | recombinant PAD4, RCA probe fluorescence polarization | inhibition, % at 6.36 µM | 330,000 tested, 0.41% active | AID 485272, 2010;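 active = percent inhibition above a cutoff equal to the mean of all tested compounds plus 3 SD, cut at about 15% in these data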;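 also: 0% = PAD4 with RCA probe and DMSO and 100% = probe without PAD4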
LYPLA2 counter – LYPLA2 inhibitors, primary screen, counter-screen for PME1 inhibitor project, biochemical, fluorescence polarization, FP-Rh probe ABPP | Acyl-protein thioesterase 2 (Homo sapiens), O95372 | recombinant LYPLA2 | inhibition, % at 5.9 µM | 320,000 tested, 0.38% active;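 active = inhibition above the screen-wide mean plus 3 SD, limit set per campaign, cut at about 26% in these data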;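 also: 0% = LYPLA2 with DMSO and 100% = wells lacking LYPLA2 enzyme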
PME-1 primary – PME-1 inhibitors via competitive probe labeling, primary screen, biochemical, fluorescence polarization, FP-Rh probe, HTS; inhibition, % at 5.9 µM; recombinant PME-1; 320,000 tested, 0.53% active; AID 2130, 2009; Protein phosphatase methylesterase 1 (Homo sapiens), Q9Y570;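 active = inhibition above the campaign mean of all compounds plus 3 SD, cut at about 26% in these data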;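 also: competitive labeling of PME-1 active site by serine hydrolase directed probe; 0% = PME-1 with DMSO and 100% = wells lacking PME-1 enzyme; inhibitors block probe labeling so polarization falls and inhibition rises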
Target sequence (Q9Y570 whole entry, looked up): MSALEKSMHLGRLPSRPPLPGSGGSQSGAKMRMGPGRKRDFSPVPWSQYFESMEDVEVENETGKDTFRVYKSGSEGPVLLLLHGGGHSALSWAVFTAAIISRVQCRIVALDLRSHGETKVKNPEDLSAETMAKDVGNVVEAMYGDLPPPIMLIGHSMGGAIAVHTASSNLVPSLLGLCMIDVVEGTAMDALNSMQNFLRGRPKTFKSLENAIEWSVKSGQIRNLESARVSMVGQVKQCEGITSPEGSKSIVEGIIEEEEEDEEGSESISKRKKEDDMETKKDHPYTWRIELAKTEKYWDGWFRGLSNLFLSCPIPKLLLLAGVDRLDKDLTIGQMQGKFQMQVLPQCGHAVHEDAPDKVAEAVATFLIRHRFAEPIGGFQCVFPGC
Fam108B inh – mouse Fam108B serine hydrolase inhibitors, primary screen, counter-screen for RBBP9 inhibitor project, biochemical, fluorescence polarization. recombinant Fam108B, FP-Rh probe fluorescence polarization. inhibition, % at 9.51 µM. 300,000 tested, 0.33% active. AID 1947, 2009;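 active = inhibition above the screen mean inhibition plus 3 SD, computed separately per campaign, cut at about 18% in these data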;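 also: inhibitors lower polarization as less probe binds the enzyme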
LYPLA1 inh – LYPLA1 inhibitors, primary screen, counter-screen for PME1 inhibitor project, biochemical, fluorescence polarization, FP-Rh probe ABPP | Acyl-protein thioesterase 1 (Homo sapiens), O75608 | recombinant LYPLA1 | inhibition, % at 5.9 µM | 320,000 tested, 0.16% active;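 active = inhibition above the mean of all tested compounds plus 3 SD, set per campaign, cut at about 14% in these data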;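 also: inhibitors block serine hydrolase probe labeling of LYPLA1 so polarization falls; 0% = enzyme with DMSO and 100% = wells lacking LYPLA1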
Target sequence (O75608 whole entry, looked up): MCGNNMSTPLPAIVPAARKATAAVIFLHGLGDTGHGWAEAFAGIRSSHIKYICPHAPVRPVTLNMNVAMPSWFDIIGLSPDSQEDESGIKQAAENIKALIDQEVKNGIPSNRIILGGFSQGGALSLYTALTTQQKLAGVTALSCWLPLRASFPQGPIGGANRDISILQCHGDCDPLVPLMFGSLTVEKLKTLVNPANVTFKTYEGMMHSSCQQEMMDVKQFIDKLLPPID
* hit, by the source's call; nt = no result given.

SMILES	GSTO1 inh	PAD4 inh	LYPLA2 counter	PME-1 primary	Fam108B inh	LYPLA1 inh
CCCCn1c(N)c(C(=O)OCCOC)c2nc3ccccc3nc21	17	-5	0	8	-1	2
C=CCN1CC[C@]23c4c5ccc(O)c4OC2C(O)C=CC3[C@H]1C5 (some centres not stated)	nt	-4	nt	nt	nt	nt
COC(=O)C1C(O)C(C)C(O)C(C)/C=C\C=C(/C)C(=O)Nc2c(C)c(OC(C)=O)c3c(c2O)C(=O)C(C)=C2OCOC(=C23)/C(C)=C/C(C)(O)C(O)C(C)C1O (configuration not stated)	69*	-9	-3	1	2	0
NP(=O)(Oc1ccccc1Cl)Oc1ccccc1Cl	6	-2	3	98*	0	2
Cc1cc(C(=O)Nc2ccccc2)nn1C(C)(C)C	7	3	0	-1	3	-1
NC(N)=Nc1ccc2[nH]c3c(c2c1)C[C@@]1(O)[C@H]2Cc4ccc(O)c5c4[C@@]1(CCN2CC1CC1)[C@H]3O5	17	2	6	-8	-3	1
CC(=O)N(C)CC#CCN1CCCC(CO)C1 (configuration not stated)	3	0	4	4	2	1
COc1cccc(OC)c1C1=NCC(=O)Nc2c1oc1ccc(Br)cc21	1	-2	-6	45*	-6	-2
Cc1ccc(S(=O)(=O)N2CCCCC2)cc1NC(=O)CN1CC=C(c2ccccc2)CC1	-1	3	-8	75*	0	-1
Cc1cc(C)c2c(ccc3cccc[n+]32)c1	9	-2	0	1	0	2
CCCNC(=O)N1[C@H]2CC[C@@H]1C(C(=O)OC)=C(c1ccc3ccccc3c1)C2	nt	-6	0	-5	nt	2
O=C(O)c1cc[c]([Hg][Cl])cc1	11	22*	4	0	2	0
O=C(CN1CC=C(c2ccccc2)CC1)Nc1c(Cl)cccc1Cl	1	3	-1	36*	8	0
COc1ccc(CC(C)NCCC(c2ccccc2)c2ccccc2)cc1 (configuration not stated)	7	0	-4	-5	7	-3
CCN(CC)c1ccc(/C=C/[N+](=O)[O-])cc1	36*	3	5	-4	4	2
O=S(=O)(c1ccc(Cl)cc1)N1CC1c1ccccc1 (configuration not stated)	35*	0	3	-3	-1	0
O=C1NC(=O)C(=Cc2ccc(Oc3ccc([N+](=O)[O-])cc3)cc2)C(=O)N1	49*	-9	38*	-1	1	6
CC(C)C(=O)c1cn(Cc2ccccc2C#N)c2ccccc12	9	-12	-4	39*	-1	0
O=C1NC(=S)NC(=O)C1=Cc1ccc2c(c1)CCN2CCCCl	51*	2	-5	2	3	-5
Nc1c(C(=O)NCc2ccco2)c2nc3ccccc3nc2n1CCN1CCOCC1	-8	1	2	28*	2	2
CCN(CC)c1ccc(N=Cc2c(O)n(Cc3ccccc3)c(=O)[nH]c2=O)cc1	6	-14	-2	2	2	-2
CC(Cc1ccccc1)NC(=O)/C=C/c1ccc(Cl)cc1 (configuration not stated)	-1	-1	-4	-2	-1	-3
FC(F)(F)c1ccccc1CNCCc1c[nH]c2ccccc12	4	-1	7	-2	0	2
CN(C)[C@@H]1C(=O)C(C(N)=O)=C(O)[C@@]2(O)C(=O)C3=C(O)c4c(O)cccc4[C@@](C)(O)C3C[C@@H]12 (some centres not stated)	72*	-2	6	-4	5	0
COc1ccc(-c2nn(CCC#N)cc2C(=O)Nc2ccccc2Br)cc1[N+](=O)[O-]	1	3	1	-2	1	-2
SMILES	GSTO1 inh	PAD4 inh	LYPLA2 counter	PME-1 primary	Fam108B inh	LYPLA1 inh
COc1ccccc1N1C(=O)NC(=O)/C(=C/c2ccc([N+](=O)[O-])s2)C1=O	42*	-6	1	-1	25*	2
C=CCn1c(O)c(N=Nc2c(C)n(C)n(-c3ccccc3)c2=O)c(=O)[nH]c1=S	36*	-2	-1	-2	-2	-3
COc1ccc(Cn2c(N)c(C(=O)NCc3ccco3)c3nc4ccccc4nc32)cc1	24	-10	-12	-10	2	-18
COc1ccc(C(=O)N2CCC3(CC2)OCCO3)cc1	7	1	-3	4	2	-1
COc1ccc2c(c1O)-c1c(OC)c(OC)cc3c1[C@H](C2)N(C)CC3	5	-3	5	6	6	7
CCC1C=CC=CC[C@H](C)[C@@H](O)[C@](C)(O)C(=O)[C@@H](C)[C@H](O)[C@@H](C)C(=O)[C@H](C)[C@@H](O)[C@H](C)C=CC(=O)OC2[C@@H](C)C(CC1)OC1(CC[C@@H](C)C(C[C@H](C)O)O1)[C@@H]2C (some centres not stated)	2	0	-4	-14	-10	-3
CN1C(=O)/C(=C/c2cccn2-c2ccc3ccccc3c2)C(=O)NC1=S	55*	-10	1	2	11	-6
NP(=O)(OCC(F)(F)F)Oc1ccc(Cl)cc1 (configuration not stated)	4	3	1	28*	4	2
COC(=O)C1=C(c2cccc(OCc3ccccc3)c2)C[C@@H]2CC[C@H]1N2C(=O)NCCN1CCOCC1	nt	4	9	3	nt	3
O=c1cccc2n1CC1CC2CN(C(c2ccccc2)c2sc3ncnn3c2O)C1 (configuration not stated)	3	-1	1	-1	0	-1
CCCNC(=O)c1c(N)n(CC2CCCO2)c2nc3ccccc3nc12 (configuration not stated)	35*	-19	5	12	3	2
Oc1ccc(/C=N/NP(=S)(c2ccccc2)c2ccccc2)c(O)c1O	37*	1	-5	28*	-3	-9
O=C(CF)NC(Nc1cccc2cccnc12)C(Cl)(Cl)Cl (configuration not stated)	12	-1	6	36*	3	-2
O=C(O)CC[N+](=O)[O-]	6	-8	1	-7	-1	-1
COc1ccc(CNC(=O)CCC(=O)N2C[C@H]3C[C@H](C2)c2cccc(=O)n2C3)cc1	4	3	5	3	0	2
